Measured values as given in PubChem BioAssay AID1159580 (chemical genetic matrix, 2015).
Out of some 5,500 compounds screened, about 2,000 (36%) were called active. Another 18% or so got no clear call; they are omitted. No stated cut-off is given here; in the data, active means normalized growth mostly below about 0.91 (no sharp cut-off); inconclusive means no clear call, values can overlap the other calls; inactive means mostly above about 0.92. The list shows a part of the results.

Assay: chemical genetic growth profiling, strain panel (AID 1159580);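 further: tested at 20 µM; growth read once vehicle control cultures reached saturation at 30 °C; 1 = growth at the plate median or of vehicle wells; lower values mean less growth of the strain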
Conditions: growth OD

Measured: normalized growth

CCS(=O)(=O)CCn1c([N+](=O)[O-])cnc1C
inactive: S. cerevisiae deletion strains, locus YJR075W, strain HOC1, active compounds read low 0.981 | S. cerevisiae deletion strains, locus YKL009W, strain mrt4, active compounds read low 1.04 | S. cerevisiae deletion strains, locus YKL068W, active compounds read low 1.02 | S. cerevisiae deletion strains, locus YKL085W, strain MDH1 (second series), active compounds read low 1.04 | S. cerevisiae deletion strains, locus YKL085W, strain MDH1, active compounds read low 1.04 | S. cerevisiae deletion strains, locus YKL160W, strain elf1, active compounds read low 1.03 | S. cerevisiae deletion strains, locus YKL190W, strain CNB1, active compounds read low 1.01 | S. cerevisiae deletion strains, locus YKR001C, strain vps1, active compounds read low 1.03 | S. cerevisiae deletion strains, locus YKR026C, strain gcn3, active compounds read low 0.984 | S. cerevisiae deletion strains, locus YKR091W, strain srl3, active compounds read low 0.999 | S. cerevisiae deletion strains, locus YLL001W, strain dnm1, active compounds read low 0.993 | S. cerevisiae deletion strains, locus YLL026W, active compounds read low 1.01 | S. cerevisiae deletion strains, locus YLL041C, strain sdh2, active compounds read low 0.993 | S. cerevisiae deletion strains, locus YLR027C, strain aat2, active compounds read low 0.997 | S. cerevisiae deletion strains, locus YLR039C, strain RIC1, active compounds read low 1.07 | S. cerevisiae deletion strains, locus YLR058C, strain SHM2, active compounds read low 1.01 | S. cerevisiae deletion strains, locus YLR102C, strain apc9, active compounds read low 1.01 | S. cerevisiae deletion strains, locus YLR113W, strain HOG1, active compounds read low 0.938 | S. cerevisiae deletion strains, locus YLR221C, strain rsa3, active compounds read low 0.989 | S. cerevisiae deletion strains, locus YLR258W, strain gsy2, active compounds read low 1.01 | S. cerevisiae deletion strains, locus YLR262C, strain YPT6 (second series), active compounds read low 0.967 | S. cerevisiae deletion strains, locus YLR262C, strain YPT6, active compounds read low 1.1 | S. cerevisiae deletion strains, locus YLR268W, strain sec22, active compounds read low 1.01 | S. cerevisiae deletion strains, locus YLR320W, strain mms22, active compounds read low 0.972 | S. cerevisiae deletion strains, locus YLR330W, strain CHS5, active compounds read low 1.01 | S. cerevisiae deletion strains, locus YLR342W, strain FKS1 (second series), active compounds read low 1.06 | S. cerevisiae deletion strains, locus YLR342W, strain FKS1, active compounds read low 1.02 | S. cerevisiae deletion strains, locus YLR357W, strain rsc2, active compounds read low 0.999 | S. cerevisiae deletion strains, locus YLR370C, strain arc18, active compounds read low 1 | S. cerevisiae deletion strains, locus YLR371W, strain rom2, active compounds read low 1.01 | S. cerevisiae deletion strains, locus YLR384C, strain iki3, active compounds read low 1.01 | S. cerevisiae deletion strains, locus YLR418C, strain cdc73, active compounds read low 1.03 | S. cerevisiae deletion strains, locus YML016C, strain PPZ1, active compounds read low 1.01 | S. cerevisiae deletion strains, locus YML032C, strain rad52, active compounds read low 1.03 | S. cerevisiae deletion strains, locus YML120C, strain ndi1, active compounds read low 1 | S. cerevisiae deletion strains, locus YML124C, strain tub3, active compounds read low 1 | S. cerevisiae deletion strains, locus YMR058W, strain fet3, active compounds read low 1 | S. cerevisiae deletion strains, locus YMR078C, strain ctf18, active compounds read low 1.01 | S. cerevisiae deletion strains, locus YMR125W, strain sto1, active compounds read low 0.976 | S. cerevisiae deletion strains, locus YMR129W, active compounds read low 0.98 | S. cerevisiae deletion strains, locus YMR205C, strain PFK2, active compounds read low 0.988 | S. cerevisiae deletion strains, locus YMR223W, strain ubp8, active compounds read low 1.04 | S. cerevisiae deletion strains, locus YMR231W, strain pep5, active compounds read low 0.991 | S. cerevisiae deletion strains, locus YMR263W, strain SAP30, active compounds read low 1.02 | S. cerevisiae deletion strains, locus YMR307W, strain GAS1, active compounds read low 1.21 | S. cerevisiae deletion strains, locus YNL067W, strain RPL9B, active compounds read low 1.02 | S. cerevisiae deletion strains, locus YNL071W, strain lat1, active compounds read low 0.982 | S. cerevisiae deletion strains, locus YNL128W, strain TEP1, active compounds read low 1.02 | S. cerevisiae deletion strains, locus YNL153C, strain GIM3, active compounds read low 1.01 | S. cerevisiae deletion strains, locus YNL183C, strain NPR1, active compounds read low 0.915 | S. cerevisiae deletion strains, locus YNL209W, strain ssb2, active compounds read low 0.987 | S. cerevisiae deletion strains, locus YNL233W, strain BNI4, active compounds read low 1.02 | S. cerevisiae deletion strains, locus YNL248C, strain rpa49, active compounds read low 1.01 | S. cerevisiae deletion strains, locus YNL250W, strain rad50, active compounds read low 1.02 | S. cerevisiae deletion strains, locus YNL271C, strain bni1, active compounds read low 1.02 | S. cerevisiae deletion strains, locus YNL298W, strain CLA4, active compounds read low 1.03 | S. cerevisiae deletion strains, locus YNL307C, strain MCK1, active compounds read low 1.05 | S. cerevisiae deletion strains, locus YNL322C, strain KRE1 (second series), active compounds read low 1.01 | S. cerevisiae deletion strains, locus YNL322C, strain KRE1, active compounds read low 1.01 | S. cerevisiae deletion strains, locus YNR049C, strain mso1, active compounds read low 0.997 | S. cerevisiae deletion strains, locus YNR052C, strain pop2, active compounds read low 1.01 | S. cerevisiae deletion strains, locus YOL006C, strain TOP1, active compounds read low 1.04 | S. cerevisiae deletion strains, locus YOL012C, strain htz1 0.976 | S. cerevisiae deletion strains, locus YOL147C, strain pex11, active compounds read low 1 | S. cerevisiae deletion strains, locus YOR001W, strain rrp6, active compounds read low 0.971 | S. cerevisiae deletion strains, locus YOR061W, strain CKA2, active compounds read low 1.01 | S. cerevisiae deletion strains, locus YOR069W, strain VPS5, active compounds read low 1 | S. cerevisiae deletion strains, locus YOR070C, strain gyp1, active compounds read low 1.01 | S. cerevisiae deletion strains, locus YOR080W, strain dia2, active compounds read low 1.01 | S. cerevisiae deletion strains, locus YOR083W, strain WHI5, active compounds read low 1 | S. cerevisiae deletion strains, locus YOR106W, strain vam3, active compounds read low 1.02 | S. cerevisiae deletion strains, locus YOR136W, strain idh2, active compounds read low 1.02 | S. cerevisiae deletion strains, locus YOR144C, strain elg1, active compounds read low 1.01 | S. cerevisiae deletion strains, locus YOR184W, strain ser1, active compounds read low 1.07 | S. cerevisiae deletion strains, locus YOR231W, strain MKK1, active compounds read low 0.962 | S. cerevisiae deletion strains, locus YOR265W, strain rbl2, active compounds read low 0.994 | S. cerevisiae deletion strains, locus YOR270C, strain vph1, active compounds read low 0.977 | S. cerevisiae deletion strains, locus YOR290C, strain snf2, active compounds read low 1.02 | S. cerevisiae deletion strains, locus YOR316C, strain cot1, active compounds read low 1.02 | S. cerevisiae deletion strains, locus YPL051W, strain arl3, active compounds read low 1.03 | S. cerevisiae deletion strains, locus YPL055C, strain LGE1, active compounds read low 1.06 | S. cerevisiae deletion strains, locus YPL078C, strain atp4, active compounds read low 1.01 | S. cerevisiae deletion strains, locus YPL106C, strain sse1, active compounds read low 0.994 | S. cerevisiae deletion strains, locus YPL240C, strain hsp82, active compounds read low 0.991 | S. cerevisiae deletion strains, locus YPL241C, strain CIN2, active compounds read low 1.01 | S. cerevisiae deletion strains, locus YPL256C, strain CLN2, active compounds read low 0.973 | S. cerevisiae deletion strains, locus YPR119W, strain clb2, active compounds read low 1 | S. cerevisiae deletion strains, locus YPR141C, strain kar3, active compounds read low 1.02 | S. cerevisiae deletion strains, locus YPR163C, strain tif3, active compounds read low 1.01 | S. cerevisiae deletion strains, locus YPR167C, strain met16, active compounds read low 1.02 | S. cerevisiae deletion strains, strain wtn01, active compounds read low 1 | S. cerevisiae strains, strain wild type, active compounds read low 1.05
